Test results published in PubChem BioAssay.
Calls of active or inactive are those of the source.

target: Luciferin 4-monooxygenase (Photinus pyralis) (UniProt P08659); experiment: inhibition of purified Photinus pyralis luciferase – biochemical, luminescence, purified enzyme, 2006 set, primary screen (AID 1141); conditions: purified firefly luciferase, SteadyGlo luminescence, 30 min; higher = more signal, called active from +8 up or from −8 down;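 also: cell-free assay with purified firefly luciferase at 100 ng per well in PBS; test concentration not given here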
Sequence (P08659 whole entry, looked up): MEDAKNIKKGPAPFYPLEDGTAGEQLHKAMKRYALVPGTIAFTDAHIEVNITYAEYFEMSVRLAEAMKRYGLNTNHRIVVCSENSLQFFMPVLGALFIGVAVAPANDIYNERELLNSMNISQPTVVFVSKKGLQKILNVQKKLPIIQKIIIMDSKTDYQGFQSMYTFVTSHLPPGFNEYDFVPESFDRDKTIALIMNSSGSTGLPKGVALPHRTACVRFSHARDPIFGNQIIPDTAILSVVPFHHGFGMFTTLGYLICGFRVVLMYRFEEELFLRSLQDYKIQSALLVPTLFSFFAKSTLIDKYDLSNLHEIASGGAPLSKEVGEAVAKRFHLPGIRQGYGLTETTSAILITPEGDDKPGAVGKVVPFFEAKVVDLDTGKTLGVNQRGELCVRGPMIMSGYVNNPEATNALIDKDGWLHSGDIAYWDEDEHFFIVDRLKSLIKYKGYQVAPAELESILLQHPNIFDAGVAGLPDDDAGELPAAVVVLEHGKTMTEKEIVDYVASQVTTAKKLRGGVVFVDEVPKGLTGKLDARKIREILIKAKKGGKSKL

z-score, inactive:
COCCOC(=O)N1C(=O)[C@@]2(c3ccccc31)[C@H](c1ccc(O)cc1)N1[C@H](c3ccccc3)[C@H](c3ccccc3)OC(=O)[C@H]1[C@@H]2C(=O)Nc1nc2ccccc2s1 -1.32, NC(=O)NCC#Cc1ccc2c(c1)[C@]1(C(=O)N2)[C@H](C(=O)Nc2nc3ccccc3s2)[C@H]2C(=O)O[C@H](c3ccccc3)[C@H](c3ccccc3)N2[C@@H]1c1ccccc1OCCO -0.921, COCCOC(=O)N1C(=O)[C@@]2(c3ccccc31)[C@H](c1ccccc1OCCO)N1[C@H](c3ccccc3)[C@H](c3ccccc3)OC(=O)[C@H]1[C@@H]2C(=O)N1CCN(c2ncccn2)CC1 -0.388, COC(=O)[C@@]1(Cc2ccc(F)cc2)[C@H]2c3cc(C(=O)N4CCCC4)n(CCCNc4ncc(C(F)(F)F)cc4Cl)c3C[C@H]2CN1C(=O)c1ccccc1 1.37, CC(C)C[C@@H]1NC(=O)[C@@H]2C[C@H](C(=O)NCc3ccc(F)cc3)[C@H](c3cccc(OCCO)c3)N2C1=O -0.976, C=CCC(OC(C)=O)[C@@H]1[C@@H](N(Cc2cc3ccccc3o2)C(=O)c2cccc3ccccc23)c2cc(OCCCO)ccc2N1C(=O)c1ccc(-c2ccccc2)cc1 (stereo not given in full) -0.219, C#C[C@H](O[Si](C#Cc1ccc(Oc2ccccc2)cc1)(C(C)C)C(C)C)c1ccccc1 0.0848, O=C1N[C@@H](Cc2ccccc2)C(=O)N2[C@@H]1C[C@@H](C(=O)O)[C@H]2c1cccc(OCCO)c1 -1.91, COCCCNC(=O)[C@@]1(C)c2ccccc2C(=O)N(C(C)C)[C@H]1c1ccc(CO)cc1 -0.336, C=CCN1C(=O)[C@@]2(Cc3ccccc31)N=C(c1ccc(OCCCO)cc1)O[C@H]2c1ccccc1 -2.65, CN(C)CCCCCCNC(=O)[C@H]1C[C@H]2C(=O)N[C@@H](CCCCN)C(=O)N2[C@H]1c1cccc(OCCO)c1 -0.485, COc1cc2c(cc1OC)CN(C(=O)[C@H]1[C@@H]3C(=O)O[C@@H](c4ccccc4)[C@@H](c4ccccc4)N3[C@@H](c3ccc(O)cc3)[C@]13C(=O)Nc1ccccc13)CC2 -0.204, C=CC1(C(=O)OC)CC=C(C(=O)OC)CC1 (stereo not given) 0.723, CCCC=C(CCC)[C@@H](NC(=O)c1cccs1)c1ccc(C(F)(F)F)cc1 -2.34, C=CCNC(=O)[C@@H]1[C@H]2C(=O)O[C@H](c3ccccc3)[C@H](c3ccccc3)N2[C@H](c2ccccc2OCCO)[C@@]12C(=O)N(C(=O)OCCOC)c1ccccc12 -0.549, COC(=O)C[C@H]1O[C@]2(C(=O)N(C)c3ccccc32)[C@@H](C)[C@@H]1[Si](C)(C)F -1.82, C=CCOC(=O)[C@@H]1[C@H]2C(=O)O[C@H](c3ccccc3)[C@H](c3ccccc3)N2[C@H](c2ccc(OCCOC(=O)[C@@H]3C[C@@H]4C(=O)NCC(=O)N4[C@@H]3c3ccc(O)cc3)cc2)[C@@]12C(=O)Nc1ccc(I)cc12 0.401, COc1ccc(CCNC(=O)[C@@]2(C)c3ccccc3C(=O)N(C(C)C)[C@H]2c2ccc(CO)cc2)cc1 -1.19, C=C(CC1([C@@H](NP(=O)(c2ccccc2)c2ccccc2)[C@H]2C[C@@H]2CCCC)CC1)c1ccccc1 2.82, COC(=O)[C@H](Cc1ccccc1)N1CC2=C[C@@H](C3CC3)n3c(=O)n(C)c(=O)n3[C@H]2[C@@H]1[C@@H](O)Cc1ccccc1 -0.126, C=C(/C(=C/C[C@H](OC(C)=O)c1ccc(CO)o1)c1cc(C(=O)OC)ccc1OC)C(C)C -1.33, [N-]=[N+]=Nc1ccccc1[C@H]1OC(c2ccc(OCCCO)cc2)=N[C@@]1(CCS(=O)(=O)c1ccccc1)C(N)=O -6.6, COc1cc2c(cc1OC)CN(C(=O)[C@@H]1[C@H]3C(=O)O[C@H](c4ccccc4)[C@H](c4ccccc4)N3[C@H](c3ccccc3OCCO)[C@@]13C(=O)Nc1ccc(C#CCCO)cc13)CC2 -0.785, C[N+](C)(C)CCCCNC(=O)[C@@H]1C[C@@H]2C(=O)N[C@@H](Cc3ccccc3)C(=O)N2[C@@H]1c1cccc(OCCO)c1 -1.75, COCCOC(=O)N1C(=O)[C@@]2(c3cc(C#CCC(C(=O)OC)C(=O)OC)ccc31)[C@H](C(=O)Nc1nc3ccccc3s1)[C@H]1C(=O)O[C@H](c3ccccc3)[C@H](c3ccccc3)N1[C@@H]2c1ccccc1OCCO -1.56, CCC[C@@H]1C[C@@]1(CCC)[C@@H](NS(=O)(=O)c1cccc2cccnc12)c1ccc(Cl)cc1 0.19, C=CCNC(=O)[C@@H]1[C@H]2C(=O)O[C@H](c3ccccc3)[C@H](c3ccccc3)N2[C@H](c2ccc(O)cc2)[C@@]12C(=O)N(C(=O)OCCOC)c1ccc(C#CCNC(N)=O)cc12 -1.43, COCCOC(=O)N1C(=O)[C@@]2(c3cc(C#CCCO)ccc31)[C@H](C(=O)N1CCCCCCC1)[C@H]1C(=O)O[C@H](c3ccccc3)[C@H](c3ccccc3)N1[C@@H]2c1ccc(OCCO)cc1 0.242, COC(=O)[C@@]1(CCC(=O)OC(C)(C)C)N=C(c2ccc(OCCCO)cc2)O[C@H]1c1ccccc1N=[N+]=[N-] -7.29, CCCCCN1CC=CC23O[C@@H]4/C=C\CCC(C)OC(=O)C4[C@H]2C(=O)N(C(C)CO)[C@@H]3C1=O (stereo not given in full) -0.078, Cc1ccc(S[C@]2(C(=O)NC3CC3)CC(=O)N(Cc3ccccc3)[C@@H]2c2ccc(CO)cc2I)cc1 -1.42, O=C1NC(=O)C2C1C=CC(C(O)c1cccs1)N2Nc1ccc(Cl)cc1Cl (stereo not given) -1.64, C=CCC(OC(C)=O)[C@@H]1[C@@H](N(Cc2ccc(-c3ccccc3)cc2)C(=O)c2cccc3ccccc23)c2cc(OCCCO)ccc2N1C(=O)c1ccc(-c2ccccc2)cc1 (stereo not given in full) -0.52, CCOC(=O)C[C@H]1[C@H](OC(=O)c2ccc(C(=O)c3ccccc3)cc2)[C@@H](NC(=O)c2ccccc2)c2cc(OCCCO)ccc2N1C(=O)c1ccc2ccccc2n1 -0.417, COc1cc2c(cc1O)C(C1CC1)N(Cc1sc3ccccc3c1Cl)CC2 (stereo not given) -0.593
